# Screening results as filed in PubChem BioAssay.
# HSV replic up = HSV replication enhancement. HSV replication augmentation in cells, fold increase. maximum fold increase. 220,000 compounds, 0.005% hits; in the data active = maximum fold increase above about 1.5; tested in PC3 cells
# p47phox inh = inhibitors of human p47phox binding; AID 1274; P14598; inhibition, % at 24.7 µM; p47phox/p22phox peptide binding, fluorescence polarization, 2 h; 220,000 compounds, 0.53% hits;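 active = inhibition above about 30%, limit read from the data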;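 note: 0% = p47phox with labelled peptide and 100% = labelled peptide alone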
# Furin inhibitor = blocks human furin protease activity; P09958; purified furin, fluorogenic substrate cleavage; inhibition, % at 20 µM or 30 µM; 220,000 compounds, 0.061% hits; AID 463115; in the data active = inhibition above about 25%
# EP2 mod = EP2 receptor (human) modulation; P43116; EP2-expressing cells, cAMP HTRF FRET, PGE2 co-stimulation; 260,000 compounds, 0.83% hits; induction, % at 25 µM;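 active = compounds whose cAMP rise, as percent of the full-agonist control response, exceeds 60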;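 note: rat C6 glioma line stably carrying human EP2 under a CMV promoter; the protocol text gives 20 µM as final concentration; 100% = response of wells given 1 µM PGE2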
# Wee1 stabilizer = inhibitors of human Wee1 degradation | AID 1321 | 220,000 compounds, 1.2% hits | reporter increase, % at 5 µM | HeLa Luc-Wee1K328M stability, luciferase luminescence; 100% = proteasome inhibitor MG132 effect | P30291;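 active = activation above the mean of all tested compounds plus 3 SD, set per screening run, cut at about 8.8% in these data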;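 note: cells exposed to compound for 20 h before luminescence read; 0% = DMSO alone and 100% = MG132 at 30 µM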
# Target sequence (P30291 whole entry K328M): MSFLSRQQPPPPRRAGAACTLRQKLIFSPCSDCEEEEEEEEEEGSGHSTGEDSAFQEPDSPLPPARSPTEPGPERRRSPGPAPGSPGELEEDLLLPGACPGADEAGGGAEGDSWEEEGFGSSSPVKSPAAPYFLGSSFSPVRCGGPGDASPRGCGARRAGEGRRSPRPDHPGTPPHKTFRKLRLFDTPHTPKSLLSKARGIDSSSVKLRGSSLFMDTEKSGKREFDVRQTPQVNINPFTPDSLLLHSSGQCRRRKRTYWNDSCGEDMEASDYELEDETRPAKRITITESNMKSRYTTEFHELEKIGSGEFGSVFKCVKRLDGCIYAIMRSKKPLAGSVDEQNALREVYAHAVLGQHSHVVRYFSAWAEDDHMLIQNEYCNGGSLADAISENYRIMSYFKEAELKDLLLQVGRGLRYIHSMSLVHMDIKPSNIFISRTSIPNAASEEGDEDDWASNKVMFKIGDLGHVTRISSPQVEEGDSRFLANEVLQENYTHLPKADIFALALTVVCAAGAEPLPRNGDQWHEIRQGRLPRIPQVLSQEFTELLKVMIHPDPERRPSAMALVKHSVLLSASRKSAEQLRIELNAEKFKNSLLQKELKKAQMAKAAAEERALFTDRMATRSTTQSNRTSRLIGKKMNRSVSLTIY
# EP2 antag = blocks the human prostaglandin E2 receptor EP2 | 260,000 compounds, 0.52% hits | C6 glioma cells expressing human EP2, cAMP TR-FRET; cells stimulated with saturating PGE2 | P43116 | inhibition, % at 25 µM | AID 1422;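 active = percent inhibition above 40 after rounding to a whole number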;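 note: rat C6 glioma host cells with rolipram phosphodiesterase inhibitor present; the protocol text gives 20 µM as final concentration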
# EP2 cAMP induct = EP2 receptor cAMP induction, counter-screens negative | shares compounds with EP2 mod | C6 glioma EP2 cells, cAMP HTRF induction; plus low (about EC15) PGE2 agonist | AID 1080 | calls only at 20 µM (by protocol) | 1,300 compounds, 47% hits;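 active = cAMP induction above 50% in the main assay while under 30% in all four parallel counter assays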;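 note: rat C6 glioma cells stably expressing human EP2 receptor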
# Starred values were filed as active, the others as inactive; i = inactive; . = no result shown; + = active, no number. Only some compounds are listed: those with a hit (about 2.8% of all), similar ones and a draw of the others.
SMILES,HSV replic up,p47phox inh,Furin inhibitor,EP2 mod,Wee1 stabilizer,EP2 antag,EP2 cAMP induct
COc1cc2[nH]c(=O)c(C(=O)NCc3ccccc3)c(O)c2cc1OC,.,.,.,13,.,11,.
CCOc1ccccc1C(=O)Nc1ccccc1-c1ccccc1,i,0,0,78*,-4,6,+
Nc1cc(Cl)ccc1Oc1ccccc1,i,9,-7,39,-1,6,.
O=c1ccn(Cc2ccccc2)c2ccccc12,i,9,2,-20,.,5,.
O=C(C(c1ccccc1)C1CCCC1)N1CCC(c2ccncc2)CC1 (centres undefined),.,.,.,18,.,3,.
COc1ccc([N+](=O)[O-])cc1NC(=O)/C=C/C(=O)O,i,2,-5,18,4,9,.
CCOc1ccc(Cc2n[nH]c(=S)n2Cc2ccccc2)cc1,i,-11,-8,66*,-4,3,i
COC(=O)c1c(-c2ccc(F)cc2)csc1NC(=O)C1CCCO1 (centres undefined),i,-1,-23,66*,-1,5,i
Cc1cccc(Nc2nc3c(S(=O)(=O)c4ccccc4)nnn3c3ccccc23)c1,i,-6,-38,7,2,10,.
CCOc1ccc(C2C(C#N)=C(N)Oc3n[nH]c(C(C)(C)C)c32)cc1 (centres undefined),.,.,.,-32,.,20,.
C=CCCC1(C)C(=O)N(c2ccccc2)c2ccccc21 (centres undefined),i,0,-17,77*,3,5,+
CCOC(=O)c1c(NC(=O)CSc2nnc(N)s2)sc(C)c1-c1ccc(C)cc1,i,-35,-16,65*,-1,7,+
CN(CC(=O)Nc1ccccc1-c1ccccc1)Cc1ccccc1Cl,i,-5,-20,71*,-1,4,+
Cc1cccc(C)c1OC(=O)C(c1ccccc1)c1ccccc1,i,-6,-20,66*,1,19,i
CN1C(=O)N(CC(=O)NCc2cccc(F)c2)c2cccnc2N1C,.,.,.,-21,.,6,.
Cc1ccc(Nc2nc(C3CC3)cs2)cc1,.,-10,-28,31,4,.,.
CC(C)CCn1c(Oc2ccc(Cl)cc2)nc2c1c(=O)n(C)c(=O)n2C,i,-5,-12,73*,1,-1,+
C/C=C1\NC(=S)N(Cc2ccccc2)C1=O,.,.,.,-51,.,13,.
CCOC(=O)CSc1nnc2n(C3CCCCC3)c(=O)c3c4c(sc3n12)CCCC4,i,2,-10,66*,5,6,i
O=C(c1cc2c(s1)CCC2)N1CCC[C@@H]1[C@@H](O)c1cccs1,.,.,.,22,.,.,.
CC[C@H](Cn1ncc2ccccc2c1=O)NC(=O)CCn1ncc2ccccc21,.,.,.,-37,.,.,.
Cc1cccc(NC(=O)CSc2nnc(-c3n[nH]c4ccccc34)o2)c1,i,-48,-17,-19,2,8,.
COc1cccc(N2CCN(CC(=O)Nc3sc(C)c(C)c3C#N)CC2)c1,.,.,.,-29,.,6,.
Cc1cc(-c2ccccc2)nc(Oc2cccc(C(F)(F)F)c2)c1S(C)(=O)=O,i,3,-32,46,0,11,.
COc1cccc(N2CCN(S(=O)(=O)c3ccc4nc(-c5ccccc5)[nH]c4c3)CC2)c1,i,5,-11,-51,0,18,.
SMILES,HSV replic up,p47phox inh,Furin inhibitor,EP2 mod,Wee1 stabilizer,EP2 antag,EP2 cAMP induct
COc1ccc(C2(O)CN(c3ccccc3)C3=[N+]2CCS3)cc1OC (centres undefined),i,6,-8,17,-3,9,.
CCn1c(=O)c(C(=O)NCCCl)c(O)c2ccccc21,.,.,.,-8,.,9,.
Cc1ccc(CC(=O)N2CCc3c(nc(N4CCCC4)[nH]c3=O)C2)cc1,.,.,.,-34,.,4,.
CCc1nc2ccccc2n1CC(O)COc1cc(OC)ccc1C(=O)c1ccccc1 (centres undefined),.,.,.,-4,.,20,.
O=C(Cn1cc(C(=O)C2CCCCC2)c2ccccc21)NCc1ccco1,.,.,.,-10,.,11,.
COc1cccc(-n2c(SCC(=O)NCc3cccs3)nc3ccccc3c2=O)c1,i,-6,-24,16,3,11,.
CN1[C@@H](C(=O)N2CCOCC2)C[C@@H](c2ccc(F)cc2)NS1(=O)=O,.,.,.,-2,.,.,.
Cc1ccc(-c2cc(C(=O)Nc3cc(C)on3)c3ccccc3n2)cc1,i,-4,-15,14,2,15,.
Cc1cc(OC(C)C)ccc1/C(O)=C1/C(=O)C(=O)N(CCN(C)C)C1c1cccnc1 (centres undefined),.,.,.,-8,.,3,.
CCOC(=O)c1csc(NC(=O)CSc2nnnn2-c2cccc(C(=O)OC)c2)n1,.,.,.,-45,.,11,.
c1ccc(Cc2nc3ccccc3n2Cc2ccccc2)cc1,i,-7,-16,75*,2,3,+
C#CCn1c(S(=O)(=O)Cc2ccccc2Cl)nc(-c2ccccc2)c1-c1ccccc1,i,4,-26,72*,0,3,+
CCOC(=O)c1c(NC(=O)Cn2nnc3ccccc32)sc2c1CCC(C)C2 (centres undefined),i,-7,-29,50,4,11,i
Brc1ccc(Cn2c(-c3cncs3)nc3ccccc32)cc1,i,-17,-21,70*,0,2,i
O=c1[nH]c2ccc(Cl)cc2c(-c2ccccc2)c1N1CCOCC1,i,-8,-26,69*,1,5,i
CC/C(=N/NC(=O)c1ccc(Br)o1)c1ccc(Cl)cc1,.,-1,-25,45,1,11,.
COC(=O)c1c(NC(=O)c2c(-c3ccccc3Cl)noc2C)sc2c1CCC2,.,-32,-25,31,2,.,.
CCc1cc2cc(C)cc(C)c2nc1SCC(=O)N1CCCC1,i,-13,-9,82*,3,9,i
Cc1cc(C(=O)NCC(c2ccco2)N(C)C)no1 (centres undefined),i,-17,-9,71*,0,1,i
COc1ccc(C(=O)/C(=C/O)N=Nc2ccc(F)cc2)cc1,i,-9,-7,69*,6,4,+
CN(C)CCN(Cc1ccncc1)Cc1cc(F)cc(F)c1,.,.,.,8,.,5,.
Cc1ccc(S(=O)(=O)c2ccc(Oc3cccc(C)c3)cc2)cc1,i,3,-10,78*,-2,8,i
COc1ccc2oc(=O)c(-c3csc(Nc4cccc(O)c4)n3)cc2c1,i,-36,4,-48,-2,32,.
CCCCc1nc(N2CCOCC2)c(C#N)c2c1CCCC2,i,-5,-8,79*,3,11,i
OC(CN1CCC(O)(c2ccc3c(c2)OCO3)CC1)c1ccc2c(c1)CCC2 (centres undefined),.,.,.,-67,.,6,.
CCCCc1nnc(SCCSc2nnc(CCCC)n2N)n1N,i,-13,-17,81*,4,10,i
